# PubChem BioAssay
# Values joined by “and” are separate entries in the source; they are usually repeats but may differ in a detail not shown here. Identical values can stand only once. Active and inactive are the calls of the source. Rule as the data show it, unless noted: active = inhibition above about 80%; inactive = the rest.
# Assays:
# [1] = CRL2098 osteosarcoma cell growth inhibition, synergistic combos for chromothripsis tumors, BGB or cisplatin IC20 combos (AID 1671454); settings: CRL2098 osteosarcoma cells, drug combinations, stronger effect = higher value;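 also: cells exposed for 96 h before readout; 0% = vehicle DMSO and 100% = killing by high DMSO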
# [2] = HD-MB03 medulloblastoma cell growth inhibition, synergistic combos for chromothripsis tumors, BGB or cisplatin IC20 combos (AID 1671455; in the data active = inhibition above about 83%;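 also: 0% = vehicle DMSO and 100% = high DMSO as cytotoxic control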); settings: HD-MB03 medulloblastoma cells, stronger effect = higher value
# [3] = UWB1.289 ovarian carcinoma cell growth inhibition, synergistic combos for chromothripsis tumors, BGB or cisplatin combos (AID 1671456); settings: UWB1.289 ovarian carcinoma cells, stronger effect = higher value;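 also: cells exposed to compound for four days; 0% = vehicle DMSO and 100% = killing by high DMSO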
# [4] = LFS_MB_2R medulloblastoma cell growth inhibition, synergistic combos for chromothripsis tumors, cisplatin combos (AID 1671457); settings: LFS_MB_2R medulloblastoma cells, stronger effect = higher value;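 also: cells exposed to compound for four days before readout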
# [5] = MDA-MB-436 breast carcinoma cell growth inhibition, synergistic combos for chromothripsis tumors, BGB or cisplatin combos (AID 1671458; call rule not given here;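 also: cells exposed for 96 hours; 0% = vehicle DMSO and 100% = killing by high DMSO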); settings: MDA-MB-436 breast carcinoma growth inhibition, drug combinations, stronger effect = higher value
# [6] = UWB1.289_BRCA1 ovarian cancer growth, cell-based, BGB or cisplatin combinations (AID 1671459); settings: UWB1.289 BRCA1 ovarian carcinoma, drug combinations, stronger effect = higher value
# [7] = human astrocyte viability loss, single and combined drugs, cytotoxicity control for chromothriptic childhood tumor combination screen, cell-based, BGB or cisplatin IC20 combos (AID 1671460); settings: Human astrocytes, drug combinations, stronger effect = higher value;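 also: cells exposed to compounds for 96 hours before viability readout; 0% = vehicle and 100% = killing control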
# [8] = growth inhibition of BT084 medulloblastoma cells, cell-based, ICGC_MB145, cisplatin and BGB IC40 combos (AID 1671461); settings: drug combinations, stronger effect = higher value;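 also: cells exposed to drugs for 96 hours; 0% = vehicle DMSO and 100% = high DMSO full killing control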
# [9] = growth inhibition of RCMB18 medulloblastoma cells, cell-based, cisplatin and BGB IC40 combos (AID 1671462); settings: stronger effect = higher value;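 also: cells exposed to compound for four days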
# [10] = growth inhibition of CRL1545 osteosarcoma cells, cell-based, cisplatin and BGB IC20 combos (AID 1671464); settings: stronger effect = higher value;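 also: cells exposed to compound for 96 hours before readout; 0% = vehicle DMSO and 100% = high DMSO killing control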
# [11] = LFS_MB_P medulloblastoma growth inhibition, cell-based, chromothripsis tumors, cisplatin or BGB combos (AID 1671449); settings: LFS_MB_P medulloblastoma cells;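 also: cells exposed for 96 hours; 0% = vehicle DMSO and 100% = killing by high DMSO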
# [12] = HDN33 neuroblastoma growth inhibition, cell-based, chromothripsis tumors, cisplatin or BGB combos (AID 1671450); settings: HDN33 neuroblastoma cells, stronger effect = higher value;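 also: cells exposed to compound for four days; 0% = vehicle DMSO and 100% = cell killing by high DMSO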
# [13] = ICB984 medulloblastoma cell growth inhibition, synergistic combos for chromothripsis tumors, cisplatin or BGB combos (AID 1671451; call rule not given here;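 also: cells exposed for 96 hours before readout; 0% = vehicle DMSO and 100% = killing by high DMSO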); settings: ICB984 medulloblastoma cells, drug combinations, stronger effect = higher value
# [14] = LFS_MB_1R medulloblastoma cell growth inhibition, synergistic combos for chromothripsis tumors, cisplatin or BGB combos (AID 1671452); settings: LFS_MB_1R medulloblastoma cells, stronger effect = higher value;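 also: cells exposed for 96 hours before readout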
# [15] = HTB85 osteosarcoma cell growth inhibition, synergistic combos for chromothripsis tumors, BGB or cisplatin IC20 combos (AID 1671453); settings: HTB85 osteosarcoma cells, drug combinations, stronger effect = higher value;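 also: cells exposed for 96 hours before readout; 0% = vehicle DMSO and 100% = high DMSO killing control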
# [16] = measured here: combination with BGB at IC20, at 0.5 µM
# [17] = measured here: combination with cisplatin at IC20, at 0.5 µM
# [18] = measured here: combo with BGB at IC20, at 0.5 µM
# [19] = measured here: combo with cisplatin at IC20, at 0.5 µM
# [20] = measured here: inhibition with BGB combination, at 0.05 µM
# [21] = measured here: inhibition with cisplatin combination, at 0.05 µM
# [22] = measured here: combination with cisplatin, at 0.5 µM
# [23] = measured here: combination with cisplatin, at 5 µM
# [24] = measured here: BGB combination, at 0.5 µM
# [25] = measured here: BGB combination, at 5 µM
# [26] = measured here: cisplatin combination, at 0.5 µM
# [27] = measured here: cisplatin combination, at 5 µM
# [28] = BGB combination, concentration series, at 5 µM
# [29] = cisplatin combination, concentration series, at 5 µM
# [30] = measured here: combo with BGB IC20, at 0.5 µM
# [31] = measured here: combo with cisplatin IC20, at 0.5 µM
# [32] = cisplatin combination, at 0.5 µM
# [33] = measured here: BGB IC40 combination 0.05 uM, at 0.05 µM
# [34] = measured here: BGB IC40 combination, at 0.05 µM
# [35] = measured here: with BGB IC20 combination, at 0.5 µM
# [36] = measured here: with cisplatin IC20 combination, at 0.5 µM
# [37] = measured here: combination with BGB IC40, at 0.05 µM
compound,measurement,setting,value
CC(=O)C1(O)Cc2c(O)c3c(c(O)c2C(OC2CC(N)C(O)C(C)O2)C1)C(=O)c1ccccc1C3=O (stereo unspecified),inhibition,[1]; at 0.5 µM,98.6% (active)
same,inhibition,[1]; [16],98%
same,inhibition,[1]; [17],98.6%
same,inhibition,[2]; at 0.5 µM,94.5% (active)
same,inhibition,[2]; [18],89.5%
same,inhibition,[2]; [19],99.8%
same,inhibition,[3]; at 0.5 µM,83.1% (active)
same,inhibition,[3]; [20],40.5%
same,inhibition,[3]; [21],51.2%
same,inhibition,[4]; at 0.5 µM,75.6% (inactive)
same,inhibition,[4]; [22],88%
same,inhibition,[4]; [23],102%
same,inhibition,[5]; at 0.5 µM,76.4% (inactive)
same,inhibition,[5]; [24],65.8%
same,inhibition,[5]; [25],72.7%
same,inhibition,[5]; [26],82.9%
same,inhibition,[5]; [27],92.7%
same,inhibition,[6]; [28],101%
same,inhibition,[6]; at 0.5 µM,89% (active)
same,inhibition,[6]; [29],97.8%
same,inhibition,[7]; at 0.5 µM,89.9% (active)
same,inhibition,[7]; [30],84%
same,inhibition,[7]; [31],91.6%
same,inhibition,[8]; at 0.5 µM,13.8% (inactive)
same,inhibition,[8]; [32],-40.7%
same,inhibition,"[8]; cisplatin combination, at 5 µM",77.4%
same,inhibition,[8]; [33],-4.42%
same,inhibition,"[8]; single agent, at 5 µM",81.6%
same,inhibition,[9]; at 0.5 µM,75.2% (inactive)
same,inhibition,"[9]; cisplatin combo, at 5 µM",89.9%
same,inhibition,[9]; [34],34.7%
same,inhibition,[9]; [22],76.4%
same,inhibition,"[9]; single agent, at 5 µM",94.4%
same,inhibition,[10]; at 0.5 µM,99.1% (active)
same,inhibition,[10]; [35],98.7%
same,inhibition,[10]; [36],99.3%
same,inhibition,"[10]; single agent, at 0.05 µM",99.4%
same,inhibition,"[10]; single agent, at 5 µM",99.9%
CNc1cc(-c2cccc(Cl)c2Cl)nc(N)n1,inhibition,"[11]; at 0.5 µM, stronger effect = higher value",-8.18% (inactive) and -26.7% (inactive)
same,inhibition,"[11]; measured here: combination with BGB IC20, at 0.005 µM",12.7% and 6.36%
same,inhibition,"[11]; measured here: combination with BGB IC40, at 0.005 µM",-26.9% and -34.5%
same,inhibition,[11]; [37],-17.6% and -7.49%
same,inhibition,"[11]; measured here: combination with cisplatin, at 0.5 µM, stronger effect = higher value",-22.4% and -20%
same,inhibition,"[11]; measured here: combination with cisplatin, at 5 µM, stronger effect = higher value",-7.76% and -6.35%
same,inhibition,"[12]; BGB combo, at 5 µM",48.2% and 55.5%
same,inhibition,[12]; at 0.5 µM,-17.8% (inactive) and -6.13% (inactive)
same,inhibition,"[12]; cisplatin combo, at 5 µM",48.9% and 48.7%
same,inhibition,[12]; [35],-27.7% and -11%
same,inhibition,[12]; [36],-24.8% and -0.815%
same,inhibition,"[12]; single agent, at 5 µM",76.2% and 85.6%
same,inhibition,"[13]; BGB IC20 combo, at 0.005 µM",-21.8% and -29.5%
same,inhibition,"[13]; BGB IC40 combo, at 0.005 µM",-56.1% and -31.8%
same,inhibition,"[13]; BGB IC40 combo, at 0.05 µM",-22.7% and -34.1%
same,inhibition,[13]; at 0.5 µM,-44.2% (inactive) and -25.3% (inactive)
same,inhibition,"[13]; cisplatin combo, at 0.05 µM",-27.5% and -41.1%
same,inhibition,"[13]; cisplatin combo, at 0.5 µM",-72.1% and -45.6%
same,inhibition,"[13]; cisplatin combo, at 5 µM",-47.7% and -22.7%
same,inhibition,"[13]; measured here: 5 uM single agent, at 5 µM",-10.2% and -10.7%
same,inhibition,[14]; at 0.5 µM,-34.6% (inactive) and -4.83% (inactive)
same,inhibition,[14]; [37],-68.3% and -4.85%
same,inhibition,[14]; [22],-61.7% and -26.6%
same,inhibition,[14]; [23],-37.7% and -6.6%
same,inhibition,[15]; at 0.5 µM,-10% (inactive) and -11.4% (inactive)
same,inhibition,"[15]; measured here: with BGB IC20, at 0.5 µM",-16.2% and -6.99%
same,inhibition,"[15]; measured here: with BGB IC20, at 5 µM",35.9% and 44.4%
same,inhibition,"[15]; measured here: with cisplatin IC20, at 0.5 µM",-19.3% and -24.6%
same,inhibition,"[15]; measured here: with cisplatin IC20, at 5 µM",46.5% and 52.3%
same,inhibition,"[15]; single agent, at 5 µM",86.8% and 87.8%
same,inhibition,[1]; at 0.5 µM,-44.3% (inactive) and -58.9% (inactive)
same,inhibition,[1]; [16],-56.3% and -39.2%
same,inhibition,[1]; [17],-66.3% and -96.2%
same,inhibition,[2]; at 0.5 µM,7.62% (inactive) and 7.36% (inactive)
same,inhibition,[2]; [18],6.39% and 25.3%
same,inhibition,[2]; [19],10.3% and -5.76%
same,inhibition,[3]; at 0.5 µM,-17.7% (inactive) and -11.8% (inactive)
same,inhibition,[3]; [20],-38.9% and -10.5%
same,inhibition,[3]; [21],-22.8% and -21.6%
same,inhibition,[4]; at 0.5 µM,-20.6% (inactive) and -7.54% (inactive)
same,inhibition,[4]; [22],-10.7% and -19.4%
same,inhibition,[4]; [23],-1.17% and -0.403%
same,inhibition,[5]; at 0.5 µM,-4.77% (inactive) and 5.99% (inactive)
same,inhibition,[5]; [24],-12.3% and -2.46%
same,inhibition,[5]; [25],12% and 36.8%
same,inhibition,[5]; [26],-5.91% and 6.1%
same,inhibition,[5]; [27],53.8% and 59%
same,inhibition,[6]; [28],25.6% and 35%
same,inhibition,[6]; at 0.5 µM,-10.5% (inactive) and -13.3% (inactive)
same,inhibition,[6]; [29],31% and 30.9%
same,inhibition,[7]; at 0.5 µM,-0.46% (inactive) and -4.98% (inactive)
same,inhibition,[7]; [30],-4.03% and -6.91%
same,inhibition,[7]; [31],5.16% and -6.91%
same,inhibition,[8]; at 0.5 µM,-12.1% (inactive) and 5.54% (inactive)
same,inhibition,[8]; [32],-10.6% and -1.11%
same,inhibition,"[8]; cisplatin combination, at 5 µM",8.87% and -169%
same,inhibition,[8]; [33],37% and -7.52%
same,inhibition,"[8]; single agent, at 5 µM",37.7% and 19.1%
same,inhibition,[9]; at 0.5 µM,-17.1% (inactive) and -8.27% (inactive)
same,inhibition,"[9]; cisplatin combo, at 5 µM",-4.48% and -9.87%
same,inhibition,[9]; [34],-4.59% and 4.5%
same,inhibition,[9]; [22],-16.3% and -34.1%
same,inhibition,"[9]; single agent, at 5 µM",-7.05% and 22%
same,inhibition,[10]; at 0.5 µM,-60.9% (inactive) and -11.4% (inactive)
same,inhibition,[10]; [35],-68.8% and -40.3%
same,inhibition,[10]; [36],-56.9% and 1.42%
same,inhibition,"[10]; single agent, at 0.05 µM",-40.9% and -9.94%
same,inhibition,"[10]; single agent, at 5 µM",58.9% and 60.8%
